Laboratory results: PubChem BioAssay (NCI)
The panel holds about 79,000 compounds, 15% with a hit somewhere; the sample as a whole holds those more often. Unmarked numbers belong to inactive results. Active and inactive are the calls of the source. Rule as the data show it: active = growth inhibition above about 70%; inactive = the rest.

How the values were obtained:
[1] = NCI Yeast Anticancer Drug Screen. Data for the rad50 strain (AID 155);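 also: 0% = growth of vehicle-only cultures of the same strain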; details: S. cerevisiae rad50 strain growth inhibition; at 50.0 µM; stronger effect = higher value
Outline: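 Cells are treated with compound, grown, and their growth is then scored against vehicle-only cultures of the same repair-deficient yeast strain.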

[2] = NCI Yeast Anticancer Drug Screen. Data for the mec2-1 strain (AID 157); details: S. cerevisiae mec2-1 strain, at 50.0 µM, stronger effect = higher value
Outline: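 Test agents were screened against the mec2-1 yeast strain, with defined DNA repair or cell cycle alteration. Growth was scored as inhibition against vehicle-only controls.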

[3] = NCI Yeast Anticancer Drug Screen. Data for the sgs1 mgt1 strain (AID 161);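 also: 0% = growth of cultures given vehicle only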; details: S. cerevisiae sgs1 mgt1 strain, at 50.0 µM, stronger effect = higher value
Outline: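 Mutant yeast exposed to compound; growth scored against vehicle-only wells.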

[4] = NCI Yeast Anticancer Drug Screen. Data for the cln2 rad14 strain (AID 165);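 also: 0% = growth equal to vehicle treated cultures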; details: S. cerevisiae cln2 rad14 strain, at 50.0 µM, stronger effect = higher value
Outline: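 Growth of compound-exposed yeast (cln2 rad14 genotype) measured and expressed as inhibition relative to vehicle.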

[5] = NCI Yeast Anticancer Drug Screen. Data for the bub3 strain (AID 167); details: S. cerevisiae bub3 mutant strain, at 50.0 µM, stronger effect = higher value
Outline: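 Part of a panel of yeast mutants defective in DNA damage repair or cell cycle regulation. Each strain is grown with compound, and inhibition is calculated relative to solvent-treated cultures.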

[6] = NCI Yeast Anticancer Drug Screen. Data for the mlh1 rad18 strain (AID 175); details: S. cerevisiae mlh1 rad18 strain growth inhibition; at 50.0 µM; stronger effect = higher value
Outline: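 In this whole-cell yeast screen, a strain with altered DNA damage repair is challenged with compound, and its growth is measured against matched vehicle-treated controls.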

Structure (SMILES) | growth inhibition [1] | growth inhibition [2] | growth inhibition [3] | growth inhibition [4] | growth inhibition [5] | growth inhibition [6]
O=c1[nH]ncc(N/N=C(/C=C/c2ccc(C/C(=N/Nc3cn[nH]c(=O)c3Cl)c3ccccc3)cc2)c2ccccc2)c1Cl | 30.1% | 8.8% | 33.2% | -15.6% | 9.65% | 4%
COC(=O)[C@H](Cc1ccc(OC(C)(C)C)cc1)N[C@H](C)C(=O)N[C@@H](Cc1ccccc1)C(=O)OCc1ccccc1 | 35.5% | 35.1% | 50.1% | 67% | 62.4% | 57%
CC#Cc1c(C#CC)c(OC)c2c(c1OC)C(=O)c1ccccc1C2=O | -20.9% | -29.3% | -26.2% | 3.3% | -8.2% | -25.1%
O=C(Nc1ccc(Br)cc1)c1cc(Cl)cc(Cl)c1Br | -23.4% | 17.9% | -16.8% | -11.6% | 2.85% | 27.7%
CCOC(=O)NC(C)(C)CN(CCO)C(=O)OCC | -5.9% | -3.4% | 1.4% | -4.9% | -21.9% | -8.7%
CC(C)c1ccc(OC(=O)Nc2c(Cl)cccc2Cl)cc1 | -18.4% | -27.6% | 5.95% | 5.6% | 7.2% | -3.65%
Cc1ccc2c(c1)CCC(=O)O2 | 11.4% | 0% | -1.75% | -17.2% | 10.4% | 3.4%
O=C(O)C(=O)Cc1cccc(Cl)c1[N+](=O)[O-] | 2.15% | 5.25% | 13.4% | -10.6% | -4.75% | 15%
CC(=O)N/N=C/c1cccc([N+](=O)[O-])c1 | -6.25% | 5.15% | -4.55% | -35.8% | -19.9% | -7.9%
COc1cc(OC)c(C(C)=O)cc1OC | -9.2% | -13.9% | -3.15% | -2.8% | 6.3% | 6.7%
COC1OC(CS(=O)(=O)O)C(O)C(O)C1O (stereo not given) | -44.5% | -2.15% | -1.85% | -13.6% | -31.9% | -4.3%
Cc1c2ccccc2c(CN(C)CC(=O)NCC(=O)NCC(=O)O)c2ccccc12 | 97.5% (active) | 97.7% (active) | 97.5% (active) | 97.5% (active) | 98.2% (active) | 98.5% (active)
CCOC(=O)C1CCC/C1=N/Nc1ccc([N+](=O)[O-])cc1[N+](=O)[O-] (stereo not given) | -1% | 10.6% | 3.25% | -21.9% | -5.3% | -4.75%
CCOC(=O)Cc1ccc(-c2csc(Nc3ccc(Cl)cc3)n2)cc1 | 49.9% | 22.4% | 35% | 24.2% | 24.8% | 48.9%
Cc1cc(O)c(/C=N/c2nc(-c3ccc([N+](=O)[O-])cc3)cs2)c(=O)o1 | 58.1% | 20.9% | 40.8% | 20.1% | -7.7% | 74.1% (active)
CC1=NN2C(=O)C(c3ccccc3)SC2=NC(C)(C)C1 (stereo not given) | 13.1% | -18.9% | 4.05% | 26.6% | -9.15% | -7.25%
CSC(=O)c1sc(SC)[n+](-c2ccccc2)c1O | 4.95% | -20.2% | -1% | -5.5% | -13.3% | -7.9%
CC(C)N(C)c1ncnc2c1cnn2C | -1.55% | -2.85% | -3.95% | -14.8% | 1.75% | -14%
O=C(Nc1cc(Cl)ccc1Cl)C(=O)C(c1cnc2ccccc2n1)[N+](=O)[O-] (stereo not given) | 12.7% | 6.3% | -23.8% | 36.1% | 34.1% | 13.3%
COc1cccc(C2N(Cc3ccccc3OC)CCCN2Cc2ccccc2OC)c1 | 8.15% | 11.8% | 29.5% | 21.8% | -5.8% | 8%

Structure (SMILES) | growth inhibition [1] | growth inhibition [2] | growth inhibition [3] | growth inhibition [4] | growth inhibition [5] | growth inhibition [6]
Nc1ncnc2c1ncn2-c1ccccc1 | 4.05% | 2.95% | -2.05% | 9.7% | 9.85% | -17.4%
CCOC(=O)NNC(=O)c1ccccc1N(C)C | -12.4% | -18.6% | -7.05% | -13.7% | 25.1% | -4.45%
O=c1/c(=C/c2ccc(Cl)cc2)sc2nc(-c3ccccc3)nn12 | 0.85% | 7.75% | 8.8% | -6.75% | -12.8% | 23.6%
O=C(NNCCO)C(O)C(O)C(O)C(O)CO (stereo not given) | -31.4% | 7.15% | 2.95% | 5.25% | -4.7% | 13.2%
CCCCS/C=C\SCCCC | 2.85% | 7.55% | -8.5% | -26.4% | 6.7% | -1.65%
COc1ccc(C2C(Cl)C(=O)N2NC(=O)c2ccccc2O)cc1OC (stereo not given) | 2.85% | -12.1% | -18.6% | 15.4% | -22.4% | -34.1%
CCc1cc2c(c3c1CCCC3)CC1(Cc3ccc(C(=O)OC)cc3C1)C2 (stereo not given) | 3.65% | -11.7% | -16.4% | 10.3% | 3.15% | -12.4%
Cc1cc(C)c(NC(N)=S)cc1C | 7.65% | -23.2% | -5.35% | -7.7% | -5.55% | 7.55%
CC(=O)OC/C=C1/CC[C@H]2[C@@H]3CCC4=CC(=O)CC[C@]4(C)[C@H]3[C@@H](O)C[C@]12C | 26.4% | -4.25% | 8.65% | -31.4% | 13.4% | 26.9%
CNc1ncnc2[nH]ncc12 | 18.4% | -0.85% | 6.25% | -18.2% | -7.05% | 1.35%
O=C(Nc1ccccc1)SC1CCCCC1 | -4.6% | 4.95% | -8.7% | -21.1% | 3.8% | -1.9%
Nc1nnnn1CCc1ccccc1 | 7.75% | 6.3% | -4% | -10.8% | 4.4% | 9.75%
N#CC(C(=N/NC(N)=S)/C(=N/NC(N)=S)C(C#N)c1ccc(Cl)cc1)c1ccc(Cl)cc1 (stereo not given) | -16.9% | -19.8% | -23.9% | -6.85% | -4.95% | -13.1%
Cc1cc(Br)ccc1N=Cc1ccc(C=Nc2ccc(Br)cc2C)cc1 | -6.75% | -17.6% | -11.8% | -2.5% | -3.65% | -0.2%
CCOC(=O)C(Cc1c[nH]c2ccccc12)NC(=O)C1(O)C(O)C2(CC)C=CCN3CCC4(c5cc(C6(C(=O)OC)CC7CC(CC)CN(CCc8c6[nH]c6ccccc86)C7)c(OC)cc5N(C)C14)C32 (stereo not given) | 20.8% | 20.2% | 7.75% | 32.4% | 17% | 6.2%
O=S(=O)(Cl)c1cccc2c(S(=O)(=O)Cl)cccc12 | 7% | 2.15% | 15.4% | -40.5% | -10.4% | 16.2%
CCOC(=O)c1ncn2c1[nH]c(=O)c1ccccc12 | -6.95% | -16.6% | -8.9% | 1.2% | -9.5% | -10.6%
O=C(O)C1C2C=CC(O2)C1C(=O)NCc1ccncc1 (stereo not given) | -10% | 14.7% | -7.8% | -30.1% | -32.5% | 3.35%
O=C(O)c1ccc(C(=O)c2ccc(C(=O)c3ccc(C(=O)O)cc3)cc2)cc1 | -9.1% | -18.4% | 3.65% | -52% | -13% | -14.8%
O=C(O)c1ccc(-c2ccc(C(=O)O)cc2I)c(I)c1 | 25.2% | 2.2% | 6.25% | -5.25% | 0.15% | 10%
